According to PubChem BioAssay:
Unmarked numbers belong to inactive results. For some assays here: Results with a measured potency or affinity are listed apart. Active and inactive are the calls of the source. Unless noted, how the calls were made is not given here.

Key:
[1] = antimalarial activity against Dd2 strain (AID 2302;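 active means growth inhibition above 50% at the single 2 µM test dose, taken to imply half-maximal potency below 2 µM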;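 further: 0% = DMSO untreated growth and 100% = chloroquine plus artemisinin killed control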); settings: P. falciparum Dd2 in RBCs, LDH growth readout, 72 h; at 2 µM; stronger effect = higher value
[2] = human hepatoma cell viability loss – ATP luminescence, cytotoxicity control for P. falciparum antimalarial project, primary screen (AID 2303;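 active means inhibition above 50%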;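 further: 0% = DMSO wells and 100% = digitonin-killed cells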); settings: HepG2 viability, 24-48 h, at 10 µM, stronger effect = higher value
[3] = biological target: L-lactate dehydrogenase (Plasmodium falciparum (isolate CDC / Honduras)) (UniProt Q27743); test: PfLDH activity inhibition – cell lysate, 3D7 strain, counter-screen for P. falciparum growth inhibition project (AID 2304);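 further: 0% = vehicle and 100% = reference inhibitor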; settings: P. falciparum 3D7 crude extract, LDH APAD/NBT absorbance; at 2 µM; stronger effect = higher value
Sequence of L-lactate dehydrogenase (Plasmodium falciparum (isolate CDC / Honduras)) (Q27743 whole entry, looked up): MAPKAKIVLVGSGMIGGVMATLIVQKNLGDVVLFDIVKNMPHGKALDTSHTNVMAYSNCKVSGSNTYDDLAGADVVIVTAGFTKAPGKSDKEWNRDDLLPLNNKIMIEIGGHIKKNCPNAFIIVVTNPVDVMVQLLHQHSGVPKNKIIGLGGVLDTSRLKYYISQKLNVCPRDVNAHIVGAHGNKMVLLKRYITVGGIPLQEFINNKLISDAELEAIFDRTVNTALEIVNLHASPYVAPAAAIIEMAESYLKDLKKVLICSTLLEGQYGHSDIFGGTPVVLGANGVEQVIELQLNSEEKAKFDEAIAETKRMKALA

[4] = inhibition of 3D7 malaria parasite growth – strain 3D7 (AID 2306);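 further: 0% = DMSO wells and 100% = chloroquine plus artemisinin control wells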; settings: P. falciparum 3D7 erythrocytic growth, LDH absorbance, 72 h; at 2 µM; stronger effect = higher value
[5] = biological target: Calcium-dependent protein kinase 1 (Plasmodium falciparum (isolate 3D7)) (UniProt P62344); test: PfCDPK1 kinase inhibitors, biochemical, TCAMS library (AID 1159585; cut-off not given, nearly all actives have IC50 up to about 0.98 µM;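 further: inhibitors leave more ATP so luminescence rises with inhibition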); settings: recombinant PfCDPK1, Kinase-Glo ATP depletion luminescence
Sequence of Calcium-dependent protein kinase 1 (Plasmodium falciparum (isolate 3D7)) (P62344 whole entry, looked up): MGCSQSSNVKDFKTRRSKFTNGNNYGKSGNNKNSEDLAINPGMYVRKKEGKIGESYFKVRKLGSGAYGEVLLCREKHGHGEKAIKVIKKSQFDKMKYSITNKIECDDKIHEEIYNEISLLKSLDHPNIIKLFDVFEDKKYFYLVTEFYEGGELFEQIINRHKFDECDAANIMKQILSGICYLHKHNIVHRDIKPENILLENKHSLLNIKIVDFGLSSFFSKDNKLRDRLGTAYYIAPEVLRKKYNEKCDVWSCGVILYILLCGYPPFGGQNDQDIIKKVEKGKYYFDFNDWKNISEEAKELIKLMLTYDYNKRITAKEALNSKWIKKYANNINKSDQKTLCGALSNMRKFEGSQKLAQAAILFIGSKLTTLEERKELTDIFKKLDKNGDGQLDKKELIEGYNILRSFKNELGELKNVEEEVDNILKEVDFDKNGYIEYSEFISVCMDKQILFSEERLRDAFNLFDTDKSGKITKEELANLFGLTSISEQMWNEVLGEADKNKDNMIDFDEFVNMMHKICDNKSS

[6] = biological target: Plasmodium falciparum protein kinase 6 (PK6, PF3D7_1337100) (UniProt Q8IDW1); test: PfPK6 kinase inhibitors, biochemical, TCAMS library (AID 1159586); settings: recombinant PfPK6, Kinase-Glo ATP depletion luminescence
Sequence of Plasmodium falciparum protein kinase 6 (PK6, PF3D7_1337100) (Q8IDW1 1-305): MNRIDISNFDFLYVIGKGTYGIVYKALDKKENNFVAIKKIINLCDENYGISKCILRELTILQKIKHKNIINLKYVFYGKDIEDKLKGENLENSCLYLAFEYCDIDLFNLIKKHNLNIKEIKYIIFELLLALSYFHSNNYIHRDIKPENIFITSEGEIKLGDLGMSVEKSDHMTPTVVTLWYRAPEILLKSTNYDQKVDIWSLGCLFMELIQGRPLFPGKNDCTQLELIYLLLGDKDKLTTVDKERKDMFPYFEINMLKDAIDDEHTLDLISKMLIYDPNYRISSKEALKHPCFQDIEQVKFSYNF

[7] = biological target: Protein kinase 7 (PK7), Plasmodium falciparum 3D7 (PF3D7_0213400) (UniProt Q7YTF7); test: inhibition of Plasmodium PK7 catalytic activity – biochemical, TCAMS antimalarial set, Kinase-Glo luminescence (AID 1159587); settings: recombinant PfPK7, Kinase-Glo ATP depletion luminescence
Sequence of Protein kinase 7 (PK7), Plasmodium falciparum 3D7 (PF3D7_0213400) (Q7YTF7 1-343): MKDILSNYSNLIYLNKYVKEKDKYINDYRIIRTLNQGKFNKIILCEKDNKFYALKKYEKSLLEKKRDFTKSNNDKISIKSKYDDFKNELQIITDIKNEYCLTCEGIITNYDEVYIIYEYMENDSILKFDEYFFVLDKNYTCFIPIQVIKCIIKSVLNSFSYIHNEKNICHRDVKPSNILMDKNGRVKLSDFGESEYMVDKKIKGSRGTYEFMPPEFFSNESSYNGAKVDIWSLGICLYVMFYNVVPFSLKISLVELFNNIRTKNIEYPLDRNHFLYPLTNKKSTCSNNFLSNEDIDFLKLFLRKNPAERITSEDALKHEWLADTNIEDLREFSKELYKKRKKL

[8] = biological target: Calcium-dependent protein kinase 4 (Plasmodium falciparum (isolate 3D7)) (UniProt Q8IBS5); test: PfCDPK4 kinase inhibitors, biochemical, TCAMS library (AID 1159588; cut-off not given, nearly all actives have IC50 up to about 0.91 µM); settings: recombinant PfCDPK4, Kinase-Glo ATP depletion luminescence
Sequence of Calcium-dependent protein kinase 4 (Plasmodium falciparum (isolate 3D7)) (Q8IBS5 whole entry, looked up): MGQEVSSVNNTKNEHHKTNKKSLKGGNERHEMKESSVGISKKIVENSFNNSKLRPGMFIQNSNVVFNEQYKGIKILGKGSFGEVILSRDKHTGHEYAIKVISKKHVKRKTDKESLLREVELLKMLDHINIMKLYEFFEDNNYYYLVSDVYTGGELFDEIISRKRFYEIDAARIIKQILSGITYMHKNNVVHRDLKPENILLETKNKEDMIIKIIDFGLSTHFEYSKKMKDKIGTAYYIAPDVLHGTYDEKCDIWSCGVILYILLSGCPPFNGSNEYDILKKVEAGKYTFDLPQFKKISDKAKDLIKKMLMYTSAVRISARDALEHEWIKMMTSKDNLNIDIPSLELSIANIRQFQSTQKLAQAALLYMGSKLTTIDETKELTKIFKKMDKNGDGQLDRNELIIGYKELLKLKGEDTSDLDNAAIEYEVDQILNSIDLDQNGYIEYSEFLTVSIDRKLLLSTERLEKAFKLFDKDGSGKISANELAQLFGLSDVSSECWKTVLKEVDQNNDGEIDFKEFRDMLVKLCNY

| Structure (SMILES) | growth inhibition [1] | inhibition [2] | inhibition [3] [%] | growth inhibition [4] | outcome [5] | outcome [6] | outcome [7] | outcome [8] |
| --- | --- | --- | --- | --- | --- | --- | --- | --- |
| N[C@@H](Cc1cc(I)c(Oc2ccc(O)c(C(=O)O)c2)c(I)c1)C(=O)O | 21% | 57% (active) | -1 | 97% (active) | inactive | inactive | inactive | inactive |
| C1=CN(Cc2ccccc2)C=CC1=C1C=Nc2ccccc21 | 69% (active) | 8% | -3 | 90% (active) | inactive | inactive | inactive | inactive |
| Fc1ccc2nc(-c3cccc(-c4ccc(CNCCc5ccncc5)cc4)c3)[nH]c2c1 | 100% (active) | 44% | 4 | 99% (active) | inactive | inactive | inactive | inactive |
| CCc1ccc(S(=O)(=O)Nc2ccc(CCN(C)C3CCN(C)CC3)cc2)cc1 | 9% | 25% | -4 | 86% (active) | inactive | inactive | inactive | inactive |
| FC(F)(F)c1ccc(/C=C/c2cncnc2Nc2ccc3nc(Cc4ccccc4)[nH]c3c2)cc1 | 101% (active) | 21% | 1 | 100% (active) | inactive | inactive | inactive | inactive |
| CCCCCCCCCc1c(C)[nH]c2ccccc2c1=O | 96% (active) | -16% | 7 | 97% (active) | inactive | inactive | inactive | inactive |
| Cc1cccc2[nH]c(-c3cccc(-c4ccc(NC(=O)C5CCCO5)cc4)c3)nc12 (stereo not given) | 13% | 10% | -4 | 91% (active) | inactive | inactive | inactive | inactive |
| CC(C)C(=O)NC(c1ccc(Cl)cc1)c1ccc2cccnc2c1O (stereo not given) | 70% (active) | 53% (active) | 3 | 91% (active) | inactive | inactive | inactive | inactive |
| COc1ccc(C2SCC(=O)N2CCc2ccc(OC)c(OC)c2)cc1 (stereo not given) | 2% | 19% | 1 | 96% (active) | inactive | inactive | inactive | inactive |
| CC(=O)N(Cc1nc(-c2cc(Cl)c(Cl)s2)cs1)c1c(C)cccc1C | 95% (active) | 5% | 3 | 98% (active) | inactive | inactive | inactive | inactive |
| COc1cc(CNCCCCCCNCc2cc(OC)c3ccccc3c2OC)c(OC)c2ccccc12 | 40% | 99% (active) | -2 | 102% (active) | inactive | inactive | inactive | inactive |
| O=C(Nc1ccc(C(F)(F)F)cc1)NC1CCN(c2ccnc3cc(Cl)ccc23)C1 (stereo not given) | 99% (active) | 20% | -2 | 102% (active) | inactive | inactive | inactive | inactive |
| O=C(NCCCN1CCOCC1)c1csc(Nc2ccc(Cl)c(Cl)c2)n1 | 23% | 5% | 2 | 92% (active) | inactive | inactive | inactive | inactive |
| CC1CN(Cc2ccc(-c3ccc(-c4nc5ccc(F)cc5[nH]4)s3)cc2)CC(C)O1 (stereo not given) | 89% (active) | 35% | -10 | 88% (active) | inactive | inactive | inactive | inactive |
| Cc1nc(NCCCn2ccnc2)cc(-c2cncc(-c3ccc(OC(F)(F)F)cc3)c2)n1 | 11% | 2% | 2 | 99% (active) | inactive | inactive | inactive | inactive |
| CCCC(C)Nc1nc(C)cc(N[C@@H](Cc2ccccc2)C(=O)NCc2ccc(C)cc2)n1 (stereo not given in full) | 93% (active) | 22% | 5 | 101% (active) | inactive | inactive | inactive | inactive |
| Cc1cc(Nc2ccccc2)nc(Nc2ccccc2)n1 | 74% (active) | 0% | -1 | 96% (active) | inactive | inactive | inactive | inactive |
| COc1ccc2ccccc2c1CNCC1CCN(CC2CCCCC2)CC1 | 27% | 23% | -3 | 98% (active) | inactive | inactive | inactive | inactive |
| O=C(c1cccs1)N(Cc1cccc(-c2ccc(CNCCc3ccccc3)cc2)c1)C1CCN(Cc2ccccc2)CC1 | 76% (active) | 3% | -3 | 95% (active) | inactive | inactive | inactive | inactive |
| O=C(Nc1cc(Oc2ccc(O)cc2)cc([N+](=O)[O-])c1)c1cc(-c2ccc(F)cc2)no1 | 37% | 61% (active) | 0 | 88% (active) | inactive | inactive | inactive | inactive |

| Structure (SMILES) | growth inhibition [1] | inhibition [2] | inhibition [3] [%] | growth inhibition [4] | outcome [5] | outcome [6] | outcome [7] | outcome [8] |
| --- | --- | --- | --- | --- | --- | --- | --- | --- |
| O=C(Nc1ccc(F)cc1)c1nc2ccccc2nc1Cl | 62% (active) | 44% | -1 | 80% (active) | inactive | inactive | inactive | inactive |
| COc1ccc(-c2ccc(NC(=O)c3cccc(Cl)c3)cc2)cc1CN1CCC(O)CC1 | 12% | 15% | -5 | 102% (active) | inactive | inactive | inactive | inactive |
| COc1ccc(C(=O)N2CCN(c3ccc([N+](=O)[O-])c(NC4CC4)c3)CC2)cc1Br | 68% (active) | 6% | 5 | 99% (active) | inactive | inactive | inactive | inactive |
| CCCc1cc(C(=O)N[C@@H](Cc2ccccc2)[C@H](O)CNC2CCOCC2)c(F)c(N2CCCCS2(=O)=O)c1 | 97% (active) | -6% | -3 | 97% (active) | inactive | inactive | inactive | inactive |
| Cc1cccc2[nH]c(-c3cccc(-c4cccc(NC(=O)c5ccc(=O)[nH]n5)c4)c3)nc12 | 32% | 10% | -1 | 101% (active) | inactive | inactive | inactive | inactive |
| CCNc1cc(C(=O)N[C@@H](Cc2ccco2)[C@H](O)CNC2CCCCC2)cc(N2CCCCS2(=O)=O)c1 | 57% (active) | 14% | 3 | 91% (active) | inactive | inactive | inactive | inactive |
| CC1(C)Cc2c([nH]c3ccccc23)C(CCCCCCCCC2=NC(C)(C)Cc3c2[nH]c2ccccc32)=N1 | 88% (active) | 100% (active) | -1 | 99% (active) | inactive | inactive | inactive | inactive |
| COc1ccc(CNCCc2cccs2)cc1-c1ccc(S(=O)(=O)NCCN2CCCC2)s1 | 21% | 41% | 2 | 99% (active) | inactive | inactive | inactive | inactive |
| O=C(Cc1cccc(Cl)c1)Nc1cccc(-c2c[nH]c3nc(Nc4ccccc4)ncc23)c1 | 70% (active) | 5% | -2 | 99% (active) | inactive | inactive | inactive | inactive |
| Cn1c(Nc2cc(C(C)(C)C)on2)nc2cc(Nc3ccnc(Nc4cccc(S(=O)(=O)N5CCOCC5)c4)n3)ccc21 | 96% (active) | 32% | 5 | 101% (active) | inactive | inactive | inactive | inactive |
| CC(C)CCNCc1ccc(OCc2ccccc2COc2ccc(CNCCC(C)C)cc2I)c(I)c1 | 78% (active) | 99% (active) | 0 | 101% (active) | inactive | inactive | inactive | inactive |
| CC1(C)N=C(N)N=C(N)N1OCCCOc1ccc([N+](=O)[O-])cc1 | 80% (active) | 68% (active) | 0 | 94% (active) | inactive | inactive | inactive | inactive |
| COc1ccc(CNc2nccc3ccc(-c4ccc5nccn5c4)cc23)cc1 | 47% | 17% | -4 | 95% (active) | inactive | inactive | inactive | inactive |
| Cc1cc(NCCc2ccccc2)nc(NC(=NCC(=O)OC(C)(C)C)Nc2ccc(C(F)(F)F)cc2)n1 | 97% (active) | 23% | 2 | 100% (active) | inactive | inactive | inactive | inactive |
| O=S(=O)(NCCN1CCCC1)c1ccc(-c2ccc(CNCc3ccsc3)cc2)cc1 | 36% | 44% | -5 | 95% (active) | inactive | inactive | inactive | inactive |
| CCCNCc1ccc(-c2ccc(CN(CCOC)C(=O)/C=C/c3ccccc3C)cc2)nc1 | 39% | 13% | 2 | 95% (active) | inactive | inactive | inactive | inactive |
| Oc1ccccc1CN1CCCC(COC(c2ccc(F)cc2)c2ccc(F)cc2)C1 (stereo not given) | 98% (active) | 19% | 1 | 97% (active) | inactive | inactive | inactive | inactive |
| C[C@@H]1CN(c2cnn(C/C=C/c3ccc(NC(=O)c4ccc([N+](=O)[O-])cc4)cc3)c(=O)c2Cl)C[C@H](C)N1 | 38% | 22% | -3 | 96% (active) | inactive | inactive | inactive | inactive |
| CC(=O)Nc1ccc(OCCCN(Cc2ccccc2OC(F)(F)F)c2ccc(C(F)(F)F)c(C#N)c2)c(Cl)c1 | 80% (active) | 5% | 0 | 91% (active) | inactive | inactive | inactive | inactive |
| COc1cccc2cc(C(=O)N[C@@H](CC(C)C)C(=O)N[C@H](/C=N/N3C(=O)CN(Cc4ccccc4)C3=O)CCc3ccccc3)oc12 | 52% (active) | 14% | -1 | 85% (active) | inactive | inactive | inactive | inactive |
